# Reference: PubChem BioAssay (EPA / NIEHS)
# Inconclusive results are not listed. Calls of active or inactive are those of the source. Rule for the calls: active = hit-call score of the fitted dose curve at least 0.9, where 1 is the maximum; inconclusive = response in the unintended direction; inactive = score below 0.9.
# Molecular target: sheep Cyclooxygenase-1 (Cox1), PTGS1 (gene 443551) (UniProt P05979)
# Test: NVS_ENZ_oCOX1: NovaScreen (NVS) Enzymatic Assay for sheep Cyclooxygenase-1 (Cox1) (AID 2283239);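 note: actives reduce cyclooxygenase activity so potencies are for inhibitors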
# Outline: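 Tested in duplicate at 25 uM, then in concentration series if active, against seminal vesicle extract from sheep. Enzyme activity was measured colorimetrically at 0.66 hour and normalised to DMSO.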
# sheep Cyclooxygenase-1 (Cox1), PTGS1 (gene 443551), sequence (P05979 whole entry, looked up): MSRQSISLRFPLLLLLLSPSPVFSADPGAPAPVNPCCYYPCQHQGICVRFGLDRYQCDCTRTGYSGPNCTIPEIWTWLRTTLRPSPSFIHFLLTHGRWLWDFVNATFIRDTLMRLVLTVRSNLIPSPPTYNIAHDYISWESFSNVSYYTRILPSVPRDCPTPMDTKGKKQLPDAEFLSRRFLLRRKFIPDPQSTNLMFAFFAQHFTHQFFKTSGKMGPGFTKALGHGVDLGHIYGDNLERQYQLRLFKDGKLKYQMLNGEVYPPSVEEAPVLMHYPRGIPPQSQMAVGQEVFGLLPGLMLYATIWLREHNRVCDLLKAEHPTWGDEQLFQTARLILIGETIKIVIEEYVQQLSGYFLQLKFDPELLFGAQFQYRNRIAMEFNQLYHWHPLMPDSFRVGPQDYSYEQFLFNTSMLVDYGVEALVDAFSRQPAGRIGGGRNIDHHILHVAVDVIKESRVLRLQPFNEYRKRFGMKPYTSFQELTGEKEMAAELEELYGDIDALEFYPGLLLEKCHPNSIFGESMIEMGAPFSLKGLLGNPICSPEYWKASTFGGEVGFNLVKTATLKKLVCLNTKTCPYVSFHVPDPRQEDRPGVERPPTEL
SMILES,AC50,outcome
CCCCC(CC)COC(=O)CC(C(=O)OCC(CC)CCCC)S(=O)(=O)O (stereo not drawn),6.53 µM (active),–
COc1ccc(C)cc1N,10.7 µM (active),–
CCOC(=O)C(C)(C)Oc1ccc(Cl)cc1,–,inactive
CC(=O)Oc1ccccc1C(=O)O,–,inactive
CC=Cc1ccc(O)c(OC)c1,–,inactive
CCCCCCC(=O)OCC,–,inactive
O=[N+]([O-])C(CO)(CO)CO,–,inactive
Cc1ccc(Cl)cc1,–,inactive
Nc1nc(N)c2nc(CNc3ccc(C(=O)N[C@@H](CCC(=O)O)C(=O)O)cc3)cnc2n1,1.66 µM (active),–
CC(=O)OC/C=C(\C)CCC=C(C)C,8.78 µM (active),–

# Molecular target: Adenosine receptor A1 (Bos taurus) (UniProt P28190)
# Sequence (P28190 whole entry, looked up): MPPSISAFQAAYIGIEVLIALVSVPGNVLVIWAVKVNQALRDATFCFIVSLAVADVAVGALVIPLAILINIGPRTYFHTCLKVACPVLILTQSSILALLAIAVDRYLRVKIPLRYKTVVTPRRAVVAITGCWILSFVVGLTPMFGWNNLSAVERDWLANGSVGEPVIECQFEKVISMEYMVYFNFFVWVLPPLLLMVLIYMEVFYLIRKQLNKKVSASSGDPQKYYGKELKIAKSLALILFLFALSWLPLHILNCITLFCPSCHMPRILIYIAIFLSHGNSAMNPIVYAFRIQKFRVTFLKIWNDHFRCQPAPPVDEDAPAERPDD
# Test: NVS_GPCR_bAdoR_NonSelective: NovaScreen (NVS) G Protein-Coupled Receptor Assay for bovine Adenosine Receptor (AdoR), Non-selective Binding (AID 2283244)
# Outline: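 Bovine striatal membranes, radioligand displacement binding, 1 h after dosing, filter-based scintillation counting. Screened in duplicate at 25 uM, then concentration-response up to 50 uM; loss of specific binding relative to DMSO.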
SMILES,AC50,outcome
Nc1ccc2c(c1)C(=O)c1ccccc1C2=O,25 µM (active),–
COc1cc(S(=O)(=O)O)c(C)cc1N=Nc1c(O)ccc2cc(S(=O)(=O)O)ccc12,–,inactive
Cc1ccc(N(C)C)cc1,–,inactive
Oc1ccc2ccccc2c1N=Nc1ccccc1,25 µM (active),–
O=c1c(O)c(-c2ccc(O)c(O)c2)oc2cc(O)cc(O)c12,0.89 µM (active),–

# Tested on: not listed separately
# Test: NVS_GPCR_bNPY_NonSelective: NovaScreen (NVS) G Protein-Coupled Receptor Assay for bovine Neuropeptide Y (NPY) Receptor, Non-selective Binding (AID 2283245)
# Outline: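 Bovine hippocampal membranes incubated 1 hour with radioligand and test chemical. Bound ligand measured by filter-based scintillation counting. Single-concentration screen at 25 uM in duplicate, then concentration-response up to 50 uM.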
row,SMILES,outcome
1,CCCCCCCCCCCC(=O)OC,inactive
2,CCCCCCOCCO,inactive
3,COc1ccc(S(=O)(=O)N2C(=O)[C@@](c3ccccc3OC)(N3C[C@H](O)C[C@H]3C(=O)N(C)C)c3cc(Cl)ccc32)c(OC)c1,inactive

# Tested on: guinea pig Leukotriene B4 Receptor (LTB4), gene 100379538
# Test: NVS_GPCR_gLTB4: NovaScreen (NVS) G Protein-Coupled Receptor Assay for guinea pig Leukotriene B4 Receptor (LTB4) (AID 2283247)
# Outline: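 Radioligand displacement on guinea pig spleen membranes, filter-based scintillation counting 2 h after dosing. Primary duplicate single point at 25 uM; hits over threshold (e.g. 30% inhibition) run in concentration-response up to 50 uM, DMSO baseline.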
SMILES,outcome,AC50
C=CCc1ccc(O)c(OC)c1,inactive,–
CCCCC(CC)COC(=O)CC(C(=O)OCC(CC)CCCC)S(=O)(=O)O (stereo not drawn),–,6.15 µM (active)
COc1cc(S(=O)(=O)O)c(C)cc1N=Nc1c(O)ccc2cc(S(=O)(=O)O)ccc12,inactive,–
COCCOC[C@H](CC1(C(=O)NC2CCC(C(=O)O)CC2)CCCC1)C(=O)Oc1ccc2c(c1)CCC2 (stereo partly drawn),inactive,–
CNC(=O)[C@H]1O[C@@H](n2cnc3c(NCc4cc(Cl)ccc4OCc4cc(C)no4)ncnc32)[C@H](O)[C@@H]1N,–,25 µM (active)
